Screens: PubChem, several laboratories
The list is not random: actives were taken first. Their share in the collection is about 2.9%.
KKLEB tox = reduces viability of KKLEB cystic fibrosis airway cells | KKLEB CF airway cells viability, ATPlite luminescence, overnight; active compounds read low; cells stimulated with P. aeruginosa culture filtrate | activity change (cytotoxicity), % at 5 µM | actives 0.36% (n = 360,000) | AID 602141;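 active means corrected activity change at or below -50% at 5 µM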
Shn3 inh set2 = Schnurri-3 reporter inhibition in Clone20 osteoblasts; inhibition, % at 12.5 µM; AID 588674; actives 0.52% (n = 360,000); Clone20 osteoblast Shn3 3'UTR firefly luciferase, 24 h;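 active means mean inhibition of at least 75% with every replicate also reaching 75%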;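 further: 0% = median of neutral control wells and 100% = pilot-screen positive control compound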
Peg3 prom inh = inhibitors of Peg3 promoter; HeLa PEG-Prom luciferase reporter, luminescence, overnight; inhibition, % at 20 µM; actives 1.7% (n = 360,000);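 active means inhibition of at least 50% at 20 µM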
EBV LMP1 NFkB = Epstein-Barr LMP1 NF-kappaB reporter inhibition; AID 504558; LMP1-induced NF-kappaB luciferase reporter cells, luminescence; inhibition, % at 12.5 µM; actives 0.69% (n = 350,000); in the data active means inhibition above about 41%;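 further: 0% = neutral control wells and 100% = reference inhibitor control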
CF NFkB block = inhibitors of cystic fibrosis induced NF-kB; KKLEB NF-kB-GFP reporter, PAF-induced, GFP fluorescence overnight; inhibition, % at 5 µM; actives 0.86% (n = 360,000);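 active means at least 50% inhibition at 5 µM, scaled per plate between neutral and stimulator controls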;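 further: PAF is a Pseudomonas aeruginosa culture filtrate used as stimulus; plate controls were PAF-stimulated DMSO wells for no effect and unstimulated DMSO wells for full effect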
HIF-2a block = blocks HIF-2a reporter activity; 786-0 RCC cells HIF-2a reporter, luciferase luminescence, overnight; inhibition, % at 18.8 µM; actives 0.72% (n = 360,000);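 active means inhibition of the luminescence signal of 40% or more relative to plate controls, in a single-dose primary screen at 18.75 µM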
Mdm2-MdmX confirm = confirmation of inhibitors of human Mdm2/MdmX interaction, set 2. actives 99% (n = 740). inhibition, % at 8 µM. SaOS-2 split-luciferase Mdm2/MdmX complementation, luminescence. shares compounds with HIF-2a block;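 active means mean inhibition of the luminescence signal across two replicates at or above 26 percent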
Target sequence (O15151 whole entry, looked up): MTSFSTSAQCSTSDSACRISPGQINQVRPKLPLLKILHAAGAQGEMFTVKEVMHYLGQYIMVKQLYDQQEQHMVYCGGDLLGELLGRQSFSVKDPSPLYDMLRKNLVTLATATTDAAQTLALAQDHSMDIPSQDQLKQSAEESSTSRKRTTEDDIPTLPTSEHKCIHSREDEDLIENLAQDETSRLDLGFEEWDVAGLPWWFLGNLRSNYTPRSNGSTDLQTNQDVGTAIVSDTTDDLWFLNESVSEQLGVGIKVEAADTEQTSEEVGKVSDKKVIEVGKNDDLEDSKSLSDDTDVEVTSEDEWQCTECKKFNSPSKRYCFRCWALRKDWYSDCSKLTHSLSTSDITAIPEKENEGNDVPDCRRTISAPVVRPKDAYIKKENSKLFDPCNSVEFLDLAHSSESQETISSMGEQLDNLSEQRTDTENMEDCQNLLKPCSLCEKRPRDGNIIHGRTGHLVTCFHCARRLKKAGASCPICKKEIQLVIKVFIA
Target sequence (Q00987 whole entry, looked up): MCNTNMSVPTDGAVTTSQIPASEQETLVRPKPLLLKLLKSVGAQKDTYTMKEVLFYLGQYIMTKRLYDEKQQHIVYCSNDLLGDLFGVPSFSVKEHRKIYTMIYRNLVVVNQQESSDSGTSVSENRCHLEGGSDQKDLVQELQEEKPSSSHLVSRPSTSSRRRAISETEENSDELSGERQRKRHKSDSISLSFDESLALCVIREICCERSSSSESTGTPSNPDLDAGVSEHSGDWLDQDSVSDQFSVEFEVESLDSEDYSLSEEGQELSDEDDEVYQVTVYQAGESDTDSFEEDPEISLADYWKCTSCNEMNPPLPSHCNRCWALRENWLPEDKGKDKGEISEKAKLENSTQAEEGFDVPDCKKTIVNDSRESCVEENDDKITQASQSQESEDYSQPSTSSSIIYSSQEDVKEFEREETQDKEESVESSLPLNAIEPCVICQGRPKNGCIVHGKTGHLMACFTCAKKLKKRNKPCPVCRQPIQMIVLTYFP
HIF-2a conf = HIF-2a inhibition, single concentration confirmation. 786-0 RCC cells, HIF-2a luciferase reporter luminescence, overnight. AID 651580. actives 56% (n = 1,800). shares compounds with HIF-2a block. inhibition, % at 18.8 µM;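 active means mean inhibition across four replicates of at least 40 percent at the single tested concentration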
HIF-1a counter = inhibits HIF-1a reporter, a counter-screen for HIF-2a inhibitors; AID 651589; shares compounds with HIF-2a block; actives 72% (n = 1,800); MiaPaCa-2 HIF-1a luciferase reporter, desferoxamine, overnight; inhibition, % at 18.8 µM;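 active means mean inhibition of the reporter signal across four replicates at the single tested dose of 50% or more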
Starred values were filed as active, the others as inactive; · = no result given.

SMILES	KKLEB tox	Shn3 inh set2	Peg3 prom inh	EBV LMP1 NFkB	CF NFkB block	HIF-2a block	HIF-2a conf	HIF-1a counter	others
Cc1ccc(NC(=O)/C=C/c2ccc([N+](=O)[O-])s2)c(C)c1	-29	94*	89*	84*	-13	79*	-23	100*
Cc1cccc(-c2nnc(SCCC(=O)N3CCOCC3)o2)c1	4	-20	14	9	-11	49*	53*	30
COCC(=O)N1CCN(c2nc3ccccc3o2)CC1	0	-4	-33	2	6	-27	·	·
Nc1ccc(-c2nnn(CC(=O)N3CCCCC3)n2)cc1	-2	1	-3	-12	5	49*	48*	18
Cc1c(C(=O)N/N=C/c2c(O)ccc3ccccc23)nnn1-c1nonc1N	-2	85	43	17	13	-1	·	·	Mdm2-MdmX confirm=92*
CCOC(=O)CS(=O)(=O)c1nc(-c2ccc(F)cc2)cc(C(F)(F)F)n1	-44	97*	100*	69*	85*	93*	·	·	Mdm2-MdmX confirm=99*
Cc1cc(NC(=O)CCCS(=O)(=O)c2nc(-c3cccs3)cc(C(F)(F)F)n2)no1	-53*	95*	106*	0	90*	94*	56*	104*
O=C(CN(c1cccc(C(F)(F)F)c1)S(=O)(=O)c1ccc(Cl)c([N+](=O)[O-])c1)NCc1ccccc1Cl	-2	30	101*	-12	-10	70*	22	104*
C[C@H](CO)N1C[C@H](C)[C@@H](CN(C)S(=O)(=O)c2cccs2)Oc2ccc(NS(=O)(=O)c3ccccc3)cc2CC1=O	24	-20	-13	-3	-9	-1	·	·
Cn1c(N)c(C(=O)COC(=O)C2CC(=O)N(Cc3ccccc3)C2)c(=O)n(C)c1=O (stereo unspecified)	8	-3	5	-1	19	17	·	·
O=C(O)CN1C(=O)/C(=C\c2cc(Br)ccc2OCc2ccccc2Cl)SC1=S	-8	-6	-20	-11	4	-22	·	·
C[N+](C)(CCOc1ccccc1)Cc1ccccc1	5	-13	7	-3	-9	-2	·	·
CCN(CC(=O)Nc1ccc(NC(C)=O)cc1)C(=O)c1ccc(N2C(=O)c3ccccc3C2=O)cc1	4	9	6	1	1	11	·	·
CCn1c(CN2CCC(C)CC2)nc2cc(S(=O)(=O)N3CCCCC3)ccc21	2	-15	9	-5	10	19	·	·
Cc1cc(C)nc(N2CCN(S(=O)(=O)c3ccc(F)cc3)CC2)n1	2	26	8	3	-5	20	·	·
O=C(Nc1cc(Cl)cc2c1-c1ccc(Cl)cc1C2O)C(Cl)Cl (stereo unspecified)	8	49	95*	14	-63	45*	-79	72*
COC(=O)c1ccc(NC(=O)c2nc(S(=O)(=O)Cc3cccc(C)c3)ncc2Cl)cc1	-101*	95*	99*	20	85*	92*	75*	94*	Mdm2-MdmX confirm=103*
CCOC(=O)c1cccc(NS(=O)(=O)c2c(C)[nH]c(=O)[nH]c2=O)c1	10	-5	13	-2	4	10	·	·
COc1ccc(C(CCN(Cc2ccc(OC)c(OC)c2)C(C)=O)c2ccccc2)cc1 (stereo unspecified)	-10	-10	16	-4	6	17	·	·
COc1ccc(NC(=O)CCC(=O)N2CCOCC2)c([N+](=O)[O-])c1	-5	6	9	3	2	13	·	·
Cc1ccc(NC2=C(CC(=O)O)C(c3ccccc3)N(c3ccc(C)cc3)C2=O)cc1 (stereo unspecified)	-1	-12	-30	0	-2	-78	·	·
COc1cc2c(cc1OC)CN(CC(=O)NC(=O)NC1CCCCC1)CC2	0	12	1	-3	9	11	·	·
COc1ccc(C(=O)c2ccc(CC(=O)O)s2)cc1	-2	38	-7	9	10	59*	66*	61*
C[C@H](O)[C@@H]1CN2CCc3c([nH]c4ccccc34)[C@@H]2C[C@@H]1N(C)C(=O)Nc1cccc2ccccc12	-12	5	3	·	0	6	·	·
NS(=O)(=O)c1ccc(CCNC(=O)c2ccccc2Cc2ccccc2)cc1	4	7	2	-1	-16	10	·	·
SMILES	KKLEB tox	Shn3 inh set2	Peg3 prom inh	EBV LMP1 NFkB	CF NFkB block	HIF-2a block	HIF-2a conf	HIF-1a counter	others
COc1cc(/C=C2\C(=O)N(c3ccc(NC(C)=O)cc3)N=C2c2ccccc2)ccc1O	5	9	-14	9	-10	-2	·	·
O=C1C(=Cc2cccs2)C(=O)c2ccccc21	1	-7	-15	0	-2	16	·	·
COc1ccc(C2c3ccc(O)cc3Oc3ncn4nc(-c5cccnc5)nc4c32)cc1OC (stereo unspecified)	-12	30	49	11	17	52*	37	57*
COc1cccc(/C=C2/CCC(CN(C)C)C2=O)c1 (stereo unspecified)	11	78	96*	-22	-71	60*	21	103*
COc1cccc(-c2nnc(SCc3ccc(C#N)cc3)n2Cc2ccco2)c1	-7	13	27	7	-3	44*	31	41
CC(C)N(c1ccccc1)c1ccc(NC(=O)CCl)cc1	-86*	-5	91*	-33	82*	82*	62*	100*	Mdm2-MdmX confirm=102*
Cc1ccc(C(C)C)c(OCC(=O)Nc2ccc3c(c2)nc(CCN2CCCCC2)n3C)c1	-16	2	105*	-8	20	23	·	·	Mdm2-MdmX confirm=101*
CCOC(=O)C1=C(C)N=c2sc(=Cc3cc(Cl)c(OCC(=O)O)c(Cl)c3)c(=O)n2C1c1cccc(OC)c1 (stereo unspecified)	-12	-18	47	·	27	44*	46*	24
COc1ccc(C(=O)/C=C/C(=O)N(CC(=O)NCCC(C)C)Cc2cccs2)c(O)c1	-3	98*	105*	16	-20	96*	91*	56*
CN1CCN(CC(=O)N2CCn3c4c(c5cc(C6CCCCC6)ccc53)CCCC42)CC1 (stereo unspecified)	-20	47	105*	-77	22	3	·	·	Mdm2-MdmX confirm=103*
O=C(N/N=C/c1ccc([N+](=O)[O-])s1)c1cccc(Br)c1	-1	29	40	32	-5	12	·	·	Mdm2-MdmX confirm=63*
O=C(NNc1nc2ccccc2o1)c1ccccc1	-8	-38	-20	·	-5	47*	80*	-26
CCOC(=O)c1cc2c(=O)n3ccccc3nc2n(C)c1=NC(=O)c1c(-c2c(F)cccc2Cl)noc1C	10	21	40	-12	-7	10	·	·
O=C(NC(=S)Nc1ccc2oc(-c3cccnc3)nc2c1)c1cccc(Cl)c1	1	4	-33	-2	12	16	·	·
